Assay outcomes as filed in PubChem BioAssay.
MCF10A rerep = inducers of DNA re-replication in MCF 10A breast cells; MCF 10A DNA re-replication, Hoechst nuclear intensity, 48 h; Potency, µM (series often up to 46.1 µM), inactives show at the highest dose activity, positive = re-replication, usual class: activators; 350,000 tested, 2.9% active; further: % of control where 0% means no effect; nearly all actives have a fitted effect of over 50% in size
PTAP TSG101 blk = blocks PTAP/TSG101 interaction to inhibit HIV-1 budding; Potency, µM (series often up to 115 µM), without a hit: at the highest dose activity change, negative = inhibition, hits mostly inhibitors; Q99816; Fluorescence polarization, FITC-PTAP peptide / Tsg101 binding; 340,000 tested, under 10 active; AID 493005; active means well fitted inhibition curve with a large enough effect in the main read-out, with a control signal flat, not every such curve was filed as active; inconclusive means small, poorly fitted or top-dose-only effect, or effect the other way, or a change in a side signal; inactive means no such curve, though single readings can be large or run the other way; further: % of control where 0% means no effect
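Fluorescence anisotropy tracks displacement of a FITC-tagged PTAP peptide (50 nM) from the Tsg101 binding domain (10 uM), following a 20 min room-temperature incubation at pH 7.5.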
KB-3-1 cytotox = kills parental KB-3-1 adenocarcinoma cells; Potency, µM (top dose mostly 46.1 µM), usual class: cytotoxic; AID 1347075; 400,000 tested, 1.4% active; KB-3-1 viability, CellTiter-Glo ATP luminescence, 72 h; further: on the % scale 0 is the no-effect control and ±100 the full control effect; nearly all actives have a fitted effect of over 60% in size
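Using CellTiter-Glo luminescence, growth of non-resistant KB-3-1 adenocarcinoma cells is assessed 72 h after pin-tool compound addition at 37 °C. Normalized responses across the concentration series yield fitted curves.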
SW480 rereplic = induces DNA re-replication in SW480 colon adenocarcinoma cells; SW480 DNA re-replication, Hoechst DNA content imaging, 48 h; Potency, µM (titrated, usually from 46.1 µM), for inactives: top-dose re-replication activation, actives largely listed as activators; 340,000 tested, 1.8% active; further: % of control where 0% means no effect; nearly all actives have a fitted effect of over 55% in size
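DNA re-replication was detected as more nuclei of elevated Hoechst intensity after 48 hr exposure to compound (23 nL pinned per well of 250 cells).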
KB-V1 MDR tox = kills drug-selected multidrug resistant KB-V1 cells. KB-V1 MDR cells viability, CellTiter-Glo, 72 h. Potency, µM (titrated, usually from 46.1 µM), most hits filed as cytotoxic. 400,000 tested, 3.4% active; further: on the % scale 0 is the no-effect control and ±100 the full control effect; nearly all actives have a fitted effect of over 60% in size
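KB-V1 cells (P-gp-expressing MDR subline of KB-3-1) in phenol-red-free DMEM with 10% FBS were exposed to library compounds over a concentration series for 72 h at 37 degrees C. Viability read by CellTiter-Glo luminescence; concentration-effect curves fitted after normalization.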
RGS4 inhibitor = human RGS4 inhibition; AID 504845; Potency, µM (top dose mostly 114 µM), for the others: at the top dose activity change, negative = inhibition, hits mostly inhibitors; Transcreener GDP fluorescence polarization, RGS4-accelerated GTP hydrolysis; 390,000 tested, 0.039% active; further: on the % scale 0 is the no-effect control and ±100 the full control effect; nearly all actives have a fitted effect of over 75% in size
Target sequence (P49798 whole entry, looked up): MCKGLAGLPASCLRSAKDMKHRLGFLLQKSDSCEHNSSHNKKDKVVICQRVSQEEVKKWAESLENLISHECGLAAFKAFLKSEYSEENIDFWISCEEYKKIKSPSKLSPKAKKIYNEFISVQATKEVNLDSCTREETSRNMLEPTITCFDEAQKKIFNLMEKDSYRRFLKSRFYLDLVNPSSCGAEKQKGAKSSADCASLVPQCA
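MLSMR compounds (23 nl, pin-transferred) preincubated 10 min at room temperature with a 500nM (2x) first reagent, then RGS4 at 900nM (2x) plus Transcreener GDP mix added; fluorescence polarization (620/688 nm) read before and after 90 min at 30 °C.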
An asterisk follows results filed as active; i = inactive; ? = inconclusive; nt = no result shown; [ ] = remark or other dose. Only some compounds are listed: those with a hit (about 6.6% of all), similar ones and a draw of the others. Unless noted, the call rests on the fitted dose curve; in most records, active means well fitted curve in the direction sought with a large enough effect; inconclusive means small, poorly fitted or top-dose-only effect, or another doubt; inactive means no such curve, though single readings can be large; an effect the other way counts as inactive or inconclusive. Potency means the concentration at half of the fitted maximal effect.

SMILES | MCF10A rerep | PTAP TSG101 blk | KB-3-1 cytotox | SW480 rereplic | KB-V1 MDR tox | RGS4 inhibitor
Cc1cccc(Nc2ncnc3c2cnn3C)c1C | nt | nt | nt | nt | nt | -17.8%
COC(=O)C1=CN(Cc2ccc(OC)cc2)C=C(C(=O)OC)C1c1ccsc1 | ? | -0.3% | i | 23.1µM* | ? | -35.3%
Cc1ccc2oc3c(c(=O)c2c1)C(c1cccc(O)c1)N(Cc1ccccc1Cl)C3=O (stereo unspecified) | nt | nt | i | nt | i | -0.1%
C/C(=N\Nc1ccc([N+](=O)[O-])cc1)c1ccc(N)cc1 | ? | -0.5% | i | 29.0% | ? | -52.8%
CCOc1ccc(C(=O)c2cc([N+](=O)[O-])ccc2N2CCOCC2)cc1 | ? | 2.4% | 0.0291µM* | 0.058µM* | ? | 3.8%
Cc1ccc(C)c(N2CCN(S(=O)(=O)c3cn(C)c(C)n3)CC2)c1 | nt | nt | i | nt | i | 26.2%
CCCCNC(=O)C(CC)Sc1nc2sc(C(=O)OC)c(C)c2c(=O)n1N (stereo unspecified) | 5.1% | -6.0% | i | ? | 4.61µM* | -11.9%
O=C(CCc1nc2ccccc2c(=O)[nH]1)NNC(=O)c1cccc(Cl)c1 | 14.6% | -6.1% | i | 29.1µM* | ? | 6.4%
CCCc1cc(=O)oc2cc(C)cc(OCC(=O)Nc3cccnc3)c12 | 12.5% | 2.9% | i | 23.1µM* | i | -24.8%
COc1cccc(CNC(=O)c2ccc(-c3nc(CS(=O)(=O)c4ccccc4)c(C)o3)cc2)c1 | nt | nt | i | nt | ? | -20.6%
CN1CCN(CC(=O)N2c3ccccc3C(C)(c3ccccc3)CC2(C)C)CC1 (stereo unspecified) | ? | -1.6% | ? | 20.6µM* | ? | -7.5%
CCCCNc1c(-c2ccc(OC)c(SC(C)CC)c2)nc2ccc(Cl)cn12 (stereo unspecified) | 20.6µM* | 1.3% | i | 11.3% | i | -12.0%
CCn1c2ccccc2c2cc(NC(=O)CSc3nnc(-c4ccc(OC)c(OC)c4)n3N)ccc21 | 0.2% | -7.9% | i | -18.3% | i | 21.2%
O=S(=O)(c1ccccc1)N(c1ccccc1)S(=O)(=O)c1ccccc1 | 10.2% | 0.3% | ? | 7.0% | 9.2µM* | ?
CCOc1ccccc1CNC(=O)c1cc2oc3ccccc3c2n1C | 14.6µM* | 1.1% | 7.31µM* | 25.9% | ? | -23.5%
CCN(C(C)=O)c1cnc(C=NNC(N)=S)c2ccccc12 | 4.61µM* | 0.4% | i | 10.3µM* | 14.6µM* | -46.1%
COc1ccc2[nH]c3nc(SCC(=O)Nc4cccc(NC(C)=O)c4)nnc3c2c1 | 20.6µM* | -3.5% | i | -35.2% | ? | 9.2%
COc1ccc(CCC(=O)Nc2cc([N+](=O)[O-])ccc2OC)cc1 | -51.1% | -1.7% | i | -15.3% | 20.6µM* | -16.6%
CC(C)C(=O)NC(C)C(c1cccs1)N1CCN(c2ccccc2)CC1 (stereo unspecified) | 10.3% | 0.4% | i | -4.8% | 13µM* | -45.8%
COc1cc(OC)c(NC(=O)CSc2nc3ccncc3[nH]2)cc1Cl | nt | nt | i | nt | i | -11.2%
O=C(O)c1cc([N+](=O)[O-])ccc1N1CCCCC1 | 2.8% | -1.7% | i | 7.9% | i | 21.2%
CCOCCCn1c(SC(C)C(=O)NCC2CCCO2)nc2sc(C)c(C)c2c1=O (stereo unspecified) | -3.3% | 0.6% | i | -17.2% | i | -9.5%
COc1cccc(N2CCc3c(C)nc4ccc(Cl)cc4c32)c1 | ? | -0.6% | ? | ? | 16.4µM* | 11.2%
CCOc1ccc(NS(=O)(=O)c2c(C)nc3sc(C)c(C)n3c2=O)cc1 | nt | nt | i | nt | ? | 18.8%
CCc1ccc(/C=N/NC(=O)c2cc(C3CC3)nc3ccccc23)s1 | 7.31µM* | -3.9% | 5.17µM* | 18.4µM* | 5.17µM* | -5.2%
COc1ccccc1OCCn1c(=S)[nH]c2ccccc21 | ? | -0.3% | ? | ? | 23.1µM* | ?
COC(=O)c1sccc1N/N=C/c1cccc(OC)c1O | ? | 1.1% | i | -2.0% | ? | -6.4%
